Screening data (PubChem BioAssay)
An excerpt weighted towards active compounds, which were near 5.8% of everything screened.
TRPV1 potentiator – human TRPV1 potentiation. TRPV1-expressing cells, Fluo-8 calcium influx, capsaicin EC20 potentiation. potentiation, % at 8.33 µM. hit rate 0.02% among 320,000. AID 540277; in the data active = potentiation above about 80%; inconclusive = between about 30% and that limit; note: 0% is about no effect
Target sequence (Q8NER1 whole entry, looked up): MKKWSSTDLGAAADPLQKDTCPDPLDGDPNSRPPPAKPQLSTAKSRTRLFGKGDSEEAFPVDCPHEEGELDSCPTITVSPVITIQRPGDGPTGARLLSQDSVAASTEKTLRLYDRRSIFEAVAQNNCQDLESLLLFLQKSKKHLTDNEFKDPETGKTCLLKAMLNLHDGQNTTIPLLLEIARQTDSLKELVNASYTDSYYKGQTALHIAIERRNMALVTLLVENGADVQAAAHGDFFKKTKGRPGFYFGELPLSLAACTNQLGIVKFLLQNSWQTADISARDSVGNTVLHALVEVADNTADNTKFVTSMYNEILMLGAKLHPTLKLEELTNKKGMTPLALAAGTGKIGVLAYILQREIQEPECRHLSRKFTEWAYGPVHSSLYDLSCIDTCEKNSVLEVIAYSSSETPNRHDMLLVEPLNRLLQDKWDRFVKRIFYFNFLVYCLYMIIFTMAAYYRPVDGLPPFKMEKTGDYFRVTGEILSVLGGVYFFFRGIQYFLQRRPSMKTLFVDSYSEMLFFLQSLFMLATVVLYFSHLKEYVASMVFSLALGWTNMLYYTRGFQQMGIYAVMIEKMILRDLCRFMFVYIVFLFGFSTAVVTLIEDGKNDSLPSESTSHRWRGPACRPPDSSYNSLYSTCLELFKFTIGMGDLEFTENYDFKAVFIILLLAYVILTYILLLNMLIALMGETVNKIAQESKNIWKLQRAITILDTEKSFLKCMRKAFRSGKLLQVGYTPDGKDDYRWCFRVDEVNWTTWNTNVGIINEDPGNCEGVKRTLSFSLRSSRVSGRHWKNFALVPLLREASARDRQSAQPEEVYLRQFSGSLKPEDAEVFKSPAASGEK
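Fluo-8 calcium influx in TRPV1-expressing cells, kinetic read (ex 480/em 520 nm). Compound added and read 3 min for agonist activity, followed by capsaicin at EC20 final and 2 min further read for enhancement.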
TRPV1 agonist – activates the human vanilloid receptor TRPV1 | AID 540275 | activation, % at 8.33 µM | hit rate 0.19% among 320,000 | TRPV1-expressing cells, Fluo-8 calcium influx, agonist mode | Q8NER1; in the data active = activation above about 80%; inconclusive = between about 30% and that limit; note: 0% is about no effect
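TRPV1-expressing cells were cultured overnight at 35.5C and loaded with Fluo-8 calcium dye for 40 to 90 min at room temperature. After a 10 s baseline, compound was added and calcium influx was read kinetically for 3 min (ex 480/em 520 nm).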
uPA surface inh – blocks generation of uPA at the cell surface; hit rate 0.31% among 330,000; Potency, µM (series often up to 38.3 µM), for inactives: at the highest dose activity change, negative = inhibition, actives largely listed as inhibitors; cell surface uPA generation assay, qHTS; active = well fitted inhibition curve with a large enough effect; inconclusive = small, poorly fitted or top-dose-only effect; inactive = no such curve, though single readings can be large or run the other way; tested in mouse RAW 264.7 cells; note: potency is the fitted concentration of half-maximal effect; % is set by controls: 0 for no effect and ±100 for the full control effect; nearly all actives have a fitted effect of over 55% in size
RORg inh – blocks mouse ROR gamma transcriptional activity; AID 2551; Potency, µM (highest dose often 53.6 µM), without a hit: at the top dose activity change, negative = inhibition, hits mostly inhibitors; hit rate 5.4% among 310,000; Drosophila S2 Gal4-RORgamma UAS-luciferase reporter, 20 h; note: potency is the fitted concentration of half-maximal effect; % is set by controls: 0 for no effect and ±100 for the full control effect; nearly all actives have a fitted effect of over 60% in size
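Read-out: Photinus luciferase luminescence; inhibitors lower reporter signal. Insect Schneider cells with Gal4-ROR gamma fusion under metallothionein promoter, UAS reporter; 700 uM final copper sulfate induction, 20 hr, ambient temperature.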
VP16 counter – counter-screen for ROR gamma inhibitors: Gal4-VP16 reporter; Drosophila S2 Gal4-VP16 UAS-luciferase, luminescence, 20 h; Potency, µM (series often up to 53.6 µM), for the others: top-dose activity, negative = inhibition, most hits filed as inhibitors; hit rate 3.5% among 310,000; AID 2546;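 note: Gal4-VP16 expression switched on by copper sulfate through the metallothionein promoter; potency is the fitted concentration of half-maximal effect; % is set by controls: 0 for no effect and ±100 for the full control effect; nearly all actives have a fitted effect of over 50% in size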
* marks the source's active call; other numbers are inactive results; [ ] = dose if it differs, or a comment. Unless noted, calls come from the whole dose curve; as a rule, active = well fitted curve in the direction sought with a large enough effect; inconclusive = small, poorly fitted or top-dose-only effect, or another doubt; inactive = no such curve, though single readings can be large; an effect the other way counts as inactive or inconclusive.

Screening COc1ccc(-c2c(C3C4C=CCC(C)C4C(=O)N3Cc3ccccc3)ccc3ccccc23)cc1 (stereo not drawn) returned RORg inh 41% and VP16 counter -13%.
CC(C)c1ccc(NC(=O)N2CCC(c3nc4ccccc4o3)CC2)cc1 was read as TRPV1 potentiator -16, TRPV1 agonist 97*, uPA surface inh -21%, RORg inh 40% and VP16 counter -5%.
Screening COc1ccc(-n2c(SCC(=O)Nc3cccc4ccccc34)nc(O)cc2=O)cc1 returned TRPV1 potentiator 26, TRPV1 agonist 2, uPA surface inh 2%, RORg inh 35µM* and VP16 counter 12%.
`Cc1cccc2nc(CSc3nc4ccccc4o3)cn12` gave TRPV1 potentiator 0, TRPV1 agonist 24, uPA surface inh -3%, RORg inh 18µM* and VP16 counter inconclusive.
For COC(=O)c1sc(S(=O)(=O)Nc2ccc(Br)cc2)c(C(=O)OC)c1C the results were TRPV1 potentiator 9, TRPV1 agonist -4, uPA surface inh 3%, RORg inh 32% and VP16 counter -4%.
`O=C(Nc1cccc([N+](=O)[O-])c1)c1ccc2c(c1)C(=O)N(c1ccccn1)C2=O` gave TRPV1 potentiator 2, TRPV1 agonist 0, uPA surface inh 4%, RORg inh 13% and VP16 counter 2%.
CCOc1ccc(N=Nc2c(=O)[nH]n3c(C)cc(C)nc23)cc1 was read as TRPV1 potentiator 1, TRPV1 agonist 1, uPA surface inh -3%, RORg inh inconclusive and VP16 counter -6%.
`CO[C@@H]1COC(=O)[C@H]2CCCN2C(=O)[C@@H](C)COC(=O)[C@H](COCc2ccccc2)NC(=O)C/C=C\[C@H]1C` gave RORg inh -2%[10 µM] and VP16 counter 6%[10 µM].
Screening Cc1ccc(CNC(=O)COC(=O)COc2ccc(C#N)cc2)cc1 returned TRPV1 potentiator 1, TRPV1 agonist 1 and uPA surface inh -21%.
S=c1[nH]ncn1NCc1ccc(Cl)cc1Cl was read as TRPV1 potentiator -12, TRPV1 agonist 17, uPA surface inh -2%, RORg inh 6.3µM* and VP16 counter inconclusive.
`Cc1ccc(NC(=S)Nc2ccccn2)c(C)c1` gave TRPV1 potentiator -18, TRPV1 agonist 6, uPA surface inh -6%, RORg inh 0.79µM* and VP16 counter 6.3µM*.
`COc1ccccc1NC(=O)N1CCC(c2nc3ccccc3o2)CC1` gave TRPV1 potentiator -1, TRPV1 agonist 11, uPA surface inh 12%, RORg inh 9% and VP16 counter -5%[10 µM].
For Cc1ccc(S(=O)(=O)NNC(=S)Nc2c(Cl)cccc2Cl)cc1 the results were TRPV1 potentiator -3, TRPV1 agonist 0, uPA surface inh 0%, RORg inh 10µM* and VP16 counter inconclusive.
For O=C(NCc1ccccc1Cl)C1CCCN(S(=O)(=O)c2cccc3nonc23)C1 (stereo not drawn) the results were TRPV1 potentiator -14, TRPV1 agonist 6, uPA surface inh -5%, RORg inh 12% and VP16 counter 14%.
For CCN(CC)c1ccc(/C=N/NC(=O)c2ccc(Br)o2)cc1 the results were TRPV1 potentiator -2, TRPV1 agonist inconclusive, uPA surface inh -12%, RORg inh inconclusive and VP16 counter inconclusive.
`CCCc1cc(=O)n2nc(N3CCC(C(=O)Nc4c(F)c(F)c(F)c(F)c4F)CC3)sc2n1` gave TRPV1 potentiator 30, TRPV1 agonist -1, uPA surface inh -1%, RORg inh 26% and VP16 counter 3%.
`CCOc1ccc(C2C(C#N)=C(N)SC(N)=C2C#N)c(OCC)c1` gave TRPV1 potentiator -6, TRPV1 agonist 2, uPA surface inh -3%, RORg inh 13µM* and VP16 counter inconclusive.
`COc1ccc(-c2coc3cc(OC(C)=O)ccc3c2=S)cc1` gave uPA surface inh -1%.
CCC(=O)NC(Nc1cc(C)cc(C)n1)(C(F)(F)F)C(F)(F)F was read as TRPV1 potentiator 9, TRPV1 agonist 2, uPA surface inh 2%, RORg inh -11% and VP16 counter 4%.
Cc1c(CC(=O)N2CCC(C(N)=O)CC2)c(=O)oc2cc3c(cc12)CCC1(CCCCC1)O3 was read as TRPV1 potentiator 6, TRPV1 agonist 12, uPA surface inh -21%, RORg inh 38% and VP16 counter 0%.
`CN1C(=O)/C(=C/c2cn(CC(=O)N3CCCCC3)c3ccccc23)NC1=S` gave TRPV1 potentiator -4, TRPV1 agonist 0, uPA surface inh -15%, RORg inh 11µM* and VP16 counter inconclusive.
